{"source": "paper PMC12864922", "about": "“TDP-43 directly inhibits mRNA accumulation in neurites through modulation of mRNA stability”", "binders": {"B1": {"name": "ENSMUSG00000042529.274|Kcnj12 (ssRNA)", "RNA": "GGGAGUUCUACAGUCCGACGAUCGCUUCGAUAUCCGCAUGCUAGUGUGCUUACCUGCCACUCACCUCUCUAUCUAGUUGUCGAGUCUAGGGAAGGGCAGAGGGUGGGUCCUGGCCACUGGGUGCCACUGUGGGAGCCGGGGCACCUGUCAUUCUUUCUGAGUAGGUGGGCCUGUAUCCAGAGCAGGGUCUAGGGGCUCCUGCUCCCGGCUCAUCUCAGUGGCCUGAAGCAUUCAAAACUCUAGCCAGCCCCAUCCUCCUCCCUGCCAGAAUGGUCCAGUCCCUGGGCCCUGCUGGAGAGCAGCCUCUUGCGGUCGCACUAGUGUGGAAUUCUCGGGUGUCAAGG"}, "B2": {"name": "ENSMUSG00000004113.47|Cacna1b (ssRNA)", "RNA": "GGGAGUUCUACAGUCCGACGAUCGCUUCGAUAUCCGCAUGCUAGCUAUCACUGCACUUUGGGACUCAGCACUGGCGUCCGGGCGCGGCACAGCUACCACCACCCCGAUCAGGACCACUGGUGCUAGCUGCACCACGACCACCCAUGUACCAGCUCCAUGGGUGAGGGUUCCAGUUGAUGAGUUUUAUCAUCCGCUCUGGGCUGUGGGGUCACAGCCCUGGGAGGAGGGCCCUCACAUCUCGGCCUCUGUGGUGGAGGCUCCUGCUUCCCUCCCUCCCUCCCUUUUACACUGGAUAGACUAAUACUCUUGCGGUCGCACUAGUGUGGAAUUCUCGGGUGUCAAGG"}, "B3": {"name": "ENSMUSG00000004113.89|Cacna1b|48:52;211:215;227:232 (ssRNA)", "RNA": "GGGAGUUCUACAGUCCGACGAUCGCUUCGAUAUCCGCAUGCUAGACUAAUAAAGCCCUUUCUUAGAGGGACAUGGUUCUCUCUAUCCUCCACACAACUGCCUUCCUGGGUUCCAUGCCAGAUGUUGGAUCCUAAGCAGGAGGUAGCUGAGUUGAGAUGGACCCAGCAAAUCCAAAUCCUAUGUCAUGGCCUCCAGCAUCCAGGGUGGGUCCUUGGGACUUUUCUUAGGAGGGACUUUCUGAGCCUCGUGGAGACACACGUUUGUCCAAAACACACGCAUGGGAGAUAGGGUACCCCUGAAAGCCUCUUGCGGUCGCACUAGUGUGGAAUUCUCGGGUGUCAAGG"}, "B4": {"name": "ENSMUSG00000058297.451|Spock2 (ssRNA)", "RNA": "GGGAGUUCUACAGUCCGACGAUCGCUUCGAUAUCCGCAUGCUAAGCAAGCUUCGUGUUUCCUCAGGAGCAAGGUCACACAGGUCAGAUUAUUGUCGGUCCUGCGGGCCUCAUCCUUGAAUAAGCUGCCUGCCCAGUUCCUCCAUCCGUGUUCCUGCCUGCUCCCGUUCCCUUGUUGCGGGCAGGAGAGGUAGGGCUGUGUUGGAAAGAGUUCAACCAAAUUACGGCAGCACCACAUCUUGCCGAGCCCUGGAGCUGCCCUACUAAGAGCCUCCUUAGCCCUGGGUGCUGGGAAGGAUGGUGUACUCUUGCGGUCGCACUAGUGUGGAAUUCUCGGGUGUCAAGG"}, "B5": {"name": "ENSMUSG00000061578.871|Ksr2 (ssRNA)", "RNA": "GGGAGUUCUACAGUCCGACGAUCGCUUCGAUAUCCGCAUGCUAUUAGGUCAGAGGUAUCAAUACAUCUCCGGAAACAUCGUCACAGAUACCUAGAGGUACUUCAUUGAUCCCUUGAAAAGCAUGUCUUAAUUCUGUUAAGAUGUCAAUCAAGAUUACACAUCUCACUGCUUCACAGGCCAUCAGGGCCCCAUUCUGAGGUCCUGGGACACUACCCAAACCCUAGCACUCUCCCAGUGACUCUCCUAUGAGUACAUAUGCCAUCCUGCUUCCUUUGUGGCAAAACCCUGGGUCACCCAGAGACACUCUUGCGGUCGCACUAGUGUGGAAUUCUCGGGUGUCAAGG"}, "B6": {"name": "ENSMUSG00000058297.471|Spock2|33:37 (ssRNA)", "RNA": "GGGAGUUCUACAGUCCGACGAUCGCUUCGAUAUCCGCAUGCUACGUUCCCUUGUUGCGGGCAGGAGAGGUAGGGCACACAUGGAAAGAGUUCAACCAAAUUACGGCAGCACCACAUCUUGCCGAGCCCUGGAGCUGCCCUACUAAGAGCCUCCUUAGCCCUGGGUGCUGGGAAGGAUGGUGUACGUUGGGGAAGUUUGAGGUUGGAGAGAGUAAAUGUGCCUUGAGAGACCACUCAGAGGUCCCAGGAGGAACGGGGGCGGGGCUUAGCCUGGGAGUUCUGGCAGGAGGCAAAGUUGGUGAGACUCUUGCGGUCGCACUAGUGUGGAAUUCUCGGGUGUCAAGG"}, "B7": {"name": "ENSMUSG00000058297.472|Spock2|27:31 (ssRNA)", "RNA": "GGGAGUUCUACAGUCCGACGAUCGCUUCGAUAUCCGCAUGCUACUUGUUGCGGGCAGGAGAGGUAGGGCACACAUGGAAAGAGUUCAACCAAAUUACGGCAGCACCACAUCUUGCCGAGCCCUGGAGCUGCCCUACUAAGAGCCUCCUUAGCCCUGGGUGCUGGGAAGGAUGGUGUACGUUGGGGAAGUUUGAGGUUGGAGAGAGUAAAUGUGCCUUGAGAGACCACUCAGAGGUCCCAGGAGGAACGGGGGCGGGGCUUAGCCUGGGAGUUCUGGCAGGAGGCAAAGUUGGUGAGAGUCCUGCUCUUGCGGUCGCACUAGUGUGGAAUUCUCGGGUGUCAAGG"}, "B8": {"name": "ENSMUSG00000058297.470|Spock2 (ssRNA)", "RNA": "GGGAGUUCUACAGUCCGACGAUCGCUUCGAUAUCCGCAUGCUAUGCUCCCGUUCCCUUGUUGCGGGCAGGAGAGGUAGGGCUGUGUUGGAAAGAGUUCAACCAAAUUACGGCAGCACCACAUCUUGCCGAGCCCUGGAGCUGCCCUACUAAGAGCCUCCUUAGCCCUGGGUGCUGGGAAGGAUGGUGUACGUUGGGGAAGUUUGAGGUUGGAGAGAGUAAAUGUGCCUUGAGAGACCACUCAGAGGUCCCAGGAGGAACGGGGGCGGGGCUUAGCCUGGGAGUUCUGGCAGGAGGCAAAGUUGCUCUUGCGGUCGCACUAGUGUGGAAUUCUCGGGUGUCAAGG"}, "B9": {"name": "ENSMUSG00000058297.469|Spock2 (ssRNA)", "RNA": "GGGAGUUCUACAGUCCGACGAUCGCUUCGAUAUCCGCAUGCUACCUGCCUGCUCCCGUUCCCUUGUUGCGGGCAGGAGAGGUAGGGCUGUGUUGGAAAGAGUUCAACCAAAUUACGGCAGCACCACAUCUUGCCGAGCCCUGGAGCUGCCCUACUAAGAGCCUCCUUAGCCCUGGGUGCUGGGAAGGAUGGUGUACGUUGGGGAAGUUUGAGGUUGGAGAGAGUAAAUGUGCCUUGAGAGACCACUCAGAGGUCCCAGGAGGAACGGGGGCGGGGCUUAGCCUGGGAGUUCUGGCAGGAGGCACUCUUGCGGUCGCACUAGUGUGGAAUUCUCGGGUGUCAAGG"}, "B10": {"name": "ENSMUSG00000058297.474|Spock2|15:19 (ssRNA)", "RNA": "GGGAGUUCUACAGUCCGACGAUCGCUUCGAUAUCCGCAUGCUAAGGAGAGGUAGGGCACACAUGGAAAGAGUUCAACCAAAUUACGGCAGCACCACAUCUUGCCGAGCCCUGGAGCUGCCCUACUAAGAGCCUCCUUAGCCCUGGGUGCUGGGAAGGAUGGUGUACGUUGGGGAAGUUUGAGGUUGGAGAGAGUAAAUGUGCCUUGAGAGACCACUCAGAGGUCCCAGGAGGAACGGGGGCGGGGCUUAGCCUGGGAGUUCUGGCAGGAGGCAAAGUUGGUGAGAGUCCUGGGACAUCUUACCCUCUUGCGGUCGCACUAGUGUGGAAUUCUCGGGUGUCAAGG"}, "B11": {"name": "ENSMUSG00000058297.472|Spock2 (ssRNA)", "RNA": "B7 RNA with A70U, C71G, A72U, C73G, A74U"}, "B12": {"name": "ENSMUSG00000058297.473|Spock2 (ssRNA)", "RNA": "GGGAGUUCUACAGUCCGACGAUCGCUUCGAUAUCCGCAUGCUAGCGGGCAGGAGAGGUAGGGCUGUGUUGGAAAGAGUUCAACCAAAUUACGGCAGCACCACAUCUUGCCGAGCCCUGGAGCUGCCCUACUAAGAGCCUCCUUAGCCCUGGGUGCUGGGAAGGAUGGUGUACGUUGGGGAAGUUUGAGGUUGGAGAGAGUAAAUGUGCCUUGAGAGACCACUCAGAGGUCCCAGGAGGAACGGGGGCGGGGCUUAGCCUGGGAGUUCUGGCAGGAGGCAAAGUUGGUGAGAGUCCUGGGACAUCUCUUGCGGUCGCACUAGUGUGGAAUUCUCGGGUGUCAAGG"}, "B13": {"name": "ENSMUSG00000058297.471|Spock2 (ssRNA)", "RNA": "B6 RNA with A76U, C77G, A78U, C79G, A80U"}, "B14": {"name": "ENSMUSG00000058297.474|Spock2 (ssRNA)", "RNA": "B10 RNA with A58U, C59G, A60U, C61G, A62U"}, "B15": {"name": "ENSMUSG00000058297.470|Spock2|39:43 (ssRNA)", "RNA": "B8 RNA with U82A, G83C, U84A, G85C, U86A"}, "B16": {"name": "ENSMUSG00000058297.468|Spock2 (ssRNA)", "RNA": "GGGAGUUCUACAGUCCGACGAUCGCUUCGAUAUCCGCAUGCUACGUGUUCCUGCCUGCUCCCGUUCCCUUGUUGCGGGCAGGAGAGGUAGGGCUGUGUUGGAAAGAGUUCAACCAAAUUACGGCAGCACCACAUCUUGCCGAGCCCUGGAGCUGCCCUACUAAGAGCCUCCUUAGCCCUGGGUGCUGGGAAGGAUGGUGUACGUUGGGGAAGUUUGAGGUUGGAGAGAGUAAAUGUGCCUUGAGAGACCACUCAGAGGUCCCAGGAGGAACGGGGGCGGGGCUUAGCCUGGGAGUUCUGGCAGCUCUUGCGGUCGCACUAGUGUGGAAUUCUCGGGUGUCAAGG"}, "B17": {"name": "ENSMUSG00000058297.473|Spock2|21:25 (ssRNA)", "RNA": "B12 RNA with U64A, G65C, U66A, G67C, U68A"}}, "note": "Numbering of substitutions follows the chain as printed. Over roughly 9,900 sequences, “r (bound/input frequency ratio)” has its median near 0.7; the highest 2% begin near 6.5. The list comes from a sample in which the highest values are over-represented; it also holds similar and randomly drawn sequences."}
{"biological_target": "TDP-43 (Homo sapiens, UniProt Q13148 1-414)", "sequence (Q13148 whole entry)": "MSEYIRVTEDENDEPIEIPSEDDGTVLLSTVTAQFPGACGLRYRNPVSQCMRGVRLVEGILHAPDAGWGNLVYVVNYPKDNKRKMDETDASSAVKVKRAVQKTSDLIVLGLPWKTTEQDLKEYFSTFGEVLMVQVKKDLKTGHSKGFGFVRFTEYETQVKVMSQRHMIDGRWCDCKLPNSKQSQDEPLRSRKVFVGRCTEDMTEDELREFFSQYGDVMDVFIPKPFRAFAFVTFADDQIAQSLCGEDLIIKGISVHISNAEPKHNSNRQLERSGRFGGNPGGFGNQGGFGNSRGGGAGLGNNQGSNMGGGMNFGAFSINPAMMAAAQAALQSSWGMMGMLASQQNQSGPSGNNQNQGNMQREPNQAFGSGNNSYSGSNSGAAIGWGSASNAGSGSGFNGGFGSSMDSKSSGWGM", "assay": "RNA Bind-n-Seq with designed 260-mer pool; 25 mM Tris-HCl, 150 mM KCl, 3 mM MgCl2, BSA (printed 500 mg/mL), 20 units/mL SUPERase IN; pH not stated; 500 nM RNA pool, 1 h, 4 C; TDP-43 5, 50, 500 nM; high values mean tight binding", "conditions": "protein: recombinant; tags: SBP (GST cleaved off with PreScission; pGEX-GST-SBP)", "outline": "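An in vitro-transcribed pool of 260-nt 3′ UTR oligos (500 nM) was incubated for 1 h at 4 °C with recombinant SBP-tagged TDP-43 at 5, 50 or 500 nM held on streptavidin beads. The buffer contained 25 mM Tris-HCl, 150 mM KCl, 3 mM MgCl2, BSA and SUPERase IN. Biotin-eluted bound RNA was sequenced, and binding, R, is each oligo's normalized read abundance in the bound sample over that in input.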"}
{"binder": "B1", "binding signal": "0.622 R (bound/input frequency ratio)"}
{"binder": "B2", "binding signal": "0.27 R (bound/input frequency ratio)"}
{"binder": "B3", "binding signal": "0.504 R (bound/input frequency ratio)"}
{"binder": "B4", "binding signal": "0.383 R (bound/input frequency ratio)"}
{"binder": "B5", "binding signal": "0.301 R (bound/input frequency ratio)"}
{"binder": "B6", "binding signal": "4.19 R (bound/input frequency ratio)"}
{"binder": "B7", "binding signal": "4.63 R (bound/input frequency ratio)"}
{"binder": "B8", "binding signal": "8.94 R (bound/input frequency ratio)"}
{"binder": "B9", "binding signal": "2.58 R (bound/input frequency ratio)"}
{"binder": "B10", "binding signal": "3.2 R (bound/input frequency ratio)"}
{"binder": "B11", "binding signal": "7.38 R (bound/input frequency ratio)"}
{"binder": "B12", "binding signal": "6.95 R (bound/input frequency ratio)"}
{"binder": "B13", "binding signal": "7.28 R (bound/input frequency ratio)"}
{"binder": "B14", "binding signal": "5.67 R (bound/input frequency ratio)"}
{"binder": "B15", "binding signal": "5.26 R (bound/input frequency ratio)"}
{"binder": "B16", "binding signal": "3.47 R (bound/input frequency ratio)"}
{"binder": "B17", "binding signal": "3.59 R (bound/input frequency ratio)"}
